The text below walks through data of PubChem BioAssay (EPA / NIEHS).

Some structures have more than one record in an assay (separate samples or runs), and their calls can disagree. Active and inactive are the calls of the source. The calls were made as follows: active = hit-call score of the fitted dose curve at least 0.9, where 1 is the maximum; inactive = score below 0.9.

The nature of this assay: ATG_AP_1_CIS: Attagene CIS-FACTORIAL HepG2 Assay for human Activator Protein 1 (AP-1) (AID 2282931). The following applies: HepG2 Attagene cis-factorial AP-1 reporter mRNA; actives raise or lower the signal. On the procedure:
ATG_CIS is a cell-based, multiplexed-readout assay that uses HepG2, a human liver cell line, with measurements taken at 24 hours after chemical dosing in a 24-well plate.ATG_AP_1_CIS is one of 52 assay component(s) measured or calculated from the ATG_CIS assay. It is designed to make measurements of mRNA induction, a form of inducible reporter, as detected with fluorescence intensity signals by Reverse transcription polymerase chain reaction (RT-PCR) and Capillary electrophoresis technology.Data from the assay component ATG_AP_1_CIS was analyzed into 1 assay endpoint. This assay endpoint, ATG_AP_1_CIS, was analyzed with bidirectional fitting relative to DMSO as the negative control and baseline of activity. Using a type of inducible reporter, measures of mRNA for gain or loss-of-signal activity can be used to understand the reporter gene at the transcription factor-level as they relate to the gene FOS and JUN. Furthermore, this assay endpoint can be referred to as a primary readout, because this assay has produced multiple assay endpoints where this one serves a reporter gene function. To generalize the intended target to other relatable targets, this assay endpoint is annotated to the dna binding intended target family, where the subfamily is basic leucine zipper.
Human liver HepG2 cells are transiently transfected with multiple reporter transcription units (MRTUs) in 6-well plates using FuGene 6 reagent (Roche; 3 ml FuGene/1 mg DNA). The MRTU constructs are regulated by a cis-regulating element (promoter). […] A major difference between the CIS and TRANS system is that in CIS activities of endogenous TFs are measured, whereas the TRANS assay evaluates changes in activities of exogenous, chimeric NR-Gal4 proteins. […] At the end of 24 hour incubation, total RNA was isolated using TriZol reagent (Invitrogen). The isolated RNA is then reverse-transcribed using oligo(dT) primer and Mo-MLV reverse transcriptase (Invitrogen) with DNAse I (Ambion) treatment for 30 min. The one-tenth of the produced cDNA was amplified by PCR using Taq DNA polymerase (Invitrogen) and two reporter sequence-specific primers. The PCR products were fluorescently labeled by primer extension with 6-arboxyfluorescein (6-FAM) 5'-labeled reporter sequence-specific primer (2 min at 95 C, 20 s at 68 C and 10 min at 72 C) and these products were digested with 5U of HpaI (New England Biolabs) for 2h at 37 C. The fragments were purified using Qiaquick PCR columns (Qiagen), analyzed on an ABI 3130xL genetic analyzer (Applied Biosystems) with peak positions identified by using a set of X-rhodamine (ROX)-labeled MapMarker1000 molecular weight standards (BioVentures). The raw capillary electrophoresis data was processed using Attagraph software (Attagene).
`FC(F)(F)C(F)(F)C(F)(F)N(C(F)(F)C(F)(F)C(F)(F)F)C(F)(F)C(F)(F)C(F)(F)F`: the result was inactive. Still for that read-out and setting: to `CCCCCCOC(=O)c1ccccc1` belongs “inactive”; to `Nc1ccc([N+](=O)[O-])cc1O`, “inactive”. On to `Cc1cccc(N(C)C)c1`, for which the compound was called inactive. Still for that read-out and setting: to `CC(CCl)OP(=O)(OC(C)CCl)OC(C)CCl` (stereo not given) belongs “inactive”.

On to `CC(C)(C)C(=O)CC(=O)C(F)(F)C(F)(F)C(F)(F)F`, for which the outcome was inactive. On the same count and under the same terms, to `Oc1ccc(Nc2ccccc2)cc1` belongs “inactive”; to `CCCCCCCOC(=O)c1ccccc1C(=O)OCCCCCCC`, “inactive”; to `CC(C)=CCCC(C)CCOC(=O)C(C)C` (stereo not given), “inactive”.

For `O=S(=O)(OCC(F)F)C(F)(F)F`, the result was inactive. In general, AC50 refers to the concentration at which the activity in the assay is half-maximal. Turning to `O[Si](c1ccccc1)(c1ccccc1)c1ccccc1`, the AC50 was 100 µM (active). On the same count and under the same terms, to `C(=C(c1ccccc1)c1ccccc1)c1ccccc1` belongs 36.7 µM (active). Regarding `OCC(F)(F)C(F)(F)C(F)(F)C(F)(F)C(F)(F)C(F)(F)F`, the compound was called inactive.

On to `CCCCCCC(C)OC(=O)CCCCC(=O)OC(C)CCCCCC` (stereo not given), for which the outcome was inactive. On the same count and under the same terms, to `CC(Cc1ccc(O)c(O)c1)C(C)Cc1ccc(O)c(O)c1` (stereo not given) belongs “inactive”. On the same count and under the same terms, to `C=C(C)C(=O)OCCC(F)(F)C(F)(F)C(F)(F)C(F)(F)C(F)(C(F)(F)F)C(F)(F)F` belongs “inactive”; to `CC(=O)Nc1ccc(N=Nc2cc(C)ccc2O)cc1`, “inactive”. Consider `OCC(F)(F)C(F)(F)C(F)(F)F`, for which the result was inactive. Turning to `CCCCC(CC)COP(=O)(O)OCC(CC)CCCC` (stereo not given), the AC50 was 60.6 µM (active).

As to `OCCCC(F)(F)C(F)(F)C(F)(F)C(F)(F)C(F)(F)C(F)(F)C(F)(F)F`, the call was inactive. On to `C=CC(=O)OCC(F)(F)C(F)(F)C(F)(F)C(F)(F)COC(=O)C=C`, for which the AC50 was 50 µM (active).

With `FC(F)(F)C(F)(F)C(F)(F)CI`, the call was inactive. Turning to `C#C[C@]1(O)CC[C@H]2[C@@H]3CCc4cc(OC)ccc4[C@H]3CC[C@@]21C`, the compound was classed as inactive. The same measure, in the same setting: to `FC(F)(F)C(F)(F)CNCC(F)(F)C(F)(F)F` belongs “inactive”. Same read-out and setting: to `Nc1cc(Cl)c(N)c(Cl)c1` belongs “inactive”; to `[Co]`, “inactive”. `OCCCC(F)(F)C(F)(F)C(F)(F)F`: the outcome was inactive.

`c1ccc(-c2ccccc2-c2ccccc2)cc1`: the AC50 is 58.7 µM (active). Turning to `Cc1ccc(S(=O)(=O)OCC(F)(F)C(F)(F)C(F)(F)C(F)(F)C(F)(F)C(F)F)cc1`, the call was inactive. On the same count and under the same terms, to `FC(F)(F)C(F)(F)C(F)(F)C(F)(F)C(F)(F)C(F)(F)C(F)(F)C(F)(F)F` belongs “inactive”. The same measure, in the same setting: to `CCN(Cc1cccc(S(=O)(=O)O)c1)c1ccc(C(=C2C=CC(=[N+](CC)Cc3cccc(S(=O)(=O)O)c3)C=C2)c2ccc(O)cc2S(=O)(=O)[O-])cc1` belongs “inactive”. Same read-out and setting: to `FC(F)(F)C(F)(F)C(F)(F)C(F)(F)C(F)(F)C(F)(F)CCS` belongs “inactive”. As for `CCc1ccc(C(c2ccc(CC)cc2)C(Cl)Cl)cc1`, the AC50 was 66.5 µM (active). Consider `Nc1ccc(S(=O)(=O)Nc2nccs2)cc1`, for which the compound was called inactive.

On to `O=C(CC(=O)C(F)(F)C(F)(F)F)C(F)(F)F`, for which the AC50 was 150 µM (active) and the compound was classed as inactive. In the case of `O=C(O)C(F)(OC(F)(F)C(F)(OC(F)(F)C(F)(OC(F)(F)C(F)(F)C(F)(F)F)C(F)(F)F)C(F)(F)F)C(F)(F)F` (stereo not given), the call was inactive. Same read-out and setting: to `COC(=O)CCC(F)(F)C(F)(F)C(F)(F)C(F)(F)F` belongs “inactive”; to `O=C(O)C(F)(F)C(F)(F)C(F)(F)C(F)(F)C(F)(F)C(F)(F)C(F)(F)C(F)(F)C(F)(F)C(F)(F)C(F)(F)C(F)(F)F`, “inactive”; to `CC/C=C\CCOC(=O)c1ccccc1`, “inactive”.
